Reference: PubChem BioAssay
Activity calls are given as the source filed them.

How the values were obtained:
[1] = binders of probe aFSTL3 on microarray, primary screen, stem cell growth factor project, biochemical, small-molecule microarray, fluorescence 635/667 (AID 1064); conditions: higher = more signal;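 note: measures binding of the biotinylated anti-FSTL3 antibody to printed compounds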
[2] = binders from COS7 lysate, DM2A8 probe, primary screen, torsin A project, cell lysate, small-molecule microarray, fluorescence 635/667 (AID 1065); conditions: higher = more signal, COS7 lysate expressing mutant human TOR1A
[3] = binders of probe aFGF2 on microarray, primary screen, stem cell growth factor project, biochemical, small-molecule microarray, fluorescence 635/667 (AID 1067); conditions: higher = more signal;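 note: measures binding of biotinylated aFGF2 protein to printed compounds on slides; z-score merges feature fluorescence and signal-to-noise across triplicate slides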
[4] = binders of probe aFGF10 on microarray, primary screen, stem cell growth factor project, biochemical, small-molecule microarray, fluorescence 635/667 (AID 1071); conditions: higher = more signal;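 note: score merges 667 nm spot intensity and signal to noise from triplicate slides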
[5] = target: Neurogenic locus notch homolog protein 2 (Homo sapiens) (UniProt Q04721); experiment: Notch2 binders on small-molecule microarrays, primary screen, biochemical, small-molecule microarray, 635 nm fluorescence, stem cell growth factors (AID 1073); conditions: Notch2 binding, higher = more signal
[6] = target: Pro-neuregulin-1, membrane-bound isoform (Homo sapiens) (UniProt Q02297); experiment: NRG1 binders on small-molecule microarrays, primary screen, psychiatric disease protein project, biochemical, small-molecule microarray, fluorescence 635/667 (AID 1075); conditions: NRG1 binding, 635 nm fluorescence, higher = more signal;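 note: score combines 667 nm spot fluorescence with signal to noise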
[7] = system: Neuregulin-1 EGF-like domain; experiment: binders of neuregulin-1 EGF-like domain, primary screen, biochemical, small-molecule microarray, 635 nm fluorescence (AID 1081); conditions: small-molecule microarray binding, higher = more signal;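 note: binding of the protein to compounds printed on small-molecule microarray slides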
[8] = FRG1 promoter luciferase signal modulators, primary screen, FRG1 inhibition for FSHD, cell-based, C2C12 myotubes, firefly/Renilla luciferase, luminescence (AID 1084); conditions: higher = more signal, called active from +8 up or from −8 down
[9] = binders of probe aFST on microarray, primary screen, stem cell growth factor project, biochemical, small-molecule microarray, fluorescence 635/667 (AID 1086); conditions: higher = more signal;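 note: score merges 667 nm fluorescence with signal-to-noise of each printed compound spot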
[10] = binders of probe aHhip on microarray, primary screen, stem cell growth factor project, biochemical, small-molecule microarray, fluorescence 635/667 (AID 1087); conditions: higher = more signal;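 note: score merges spot fluorescence at 667nm with spot signal to noise ratio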
[11] = system: PRMT1 (protein arginine N-methyltransferase 1); experiment: PRMT1 binders on small-molecule microarrays, primary screen, biochemical, small-molecule microarray, 635 nm fluorescence (AID 1088); conditions: small-molecule microarray binding, higher = more signal;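 note: binding of Prmt1 protein to compounds spotted on small-molecule microarray slides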
[12] = yeast growth modulation, basal conditions, primary screen, YJM789 clinical isolate, OD600, 24 h (AID 1089);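 note: growth of clinical yeast isolate S. cerevisiae YJM 789 seeded 1000 cells per well; test concentration not given here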; conditions: S. cerevisiae YJM789 growth, higher = more signal, called active from +8 up or from −8 down
[13] = fission yeast growth modulation, primary screen, strain 972, OD600, 24 h, no modulator (AID 1090);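 note: basal condition with compound alone and no growth modifier present; test concentration not given here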; conditions: S. pombe 972 growth, higher = more signal, called active from +8 up or from −8 down
[14] = S. cerevisiae growth modulation with rapamycin, primary screen, strain BY4716, OD600, 96 h (AID 1091); conditions: higher = more signal, called active from +8 up or from −8 down; note: test concentration not given here
[15] = target: Torsin-1A-interacting protein 2 (Homo sapiens) (UniProt Q8NFQ8); experiment: LULL1 binders on small-molecule microarray, primary screen, cell lysate, human LULL1 lysate, 635/667 nm fluorescence (AID 1092); conditions: hLULL1 lysate binding, 635 nm fluorescence, higher = more signal;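 note: probe is lysate of COS7 cells overexpressing human LULL1; score merges per-feature 667 nm fluorescence with signal-to-noise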
[16] = E. coli growth modulation, two-sided OD650, primary screen, E. coli filamentation project, strain DRC41, 24 h (AID 1093); conditions: OD650, 24 h, higher = more signal, called active from +8 up or from −8 down;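 note: MC1000 strain lacking acrAB efflux and sulA so SOS filamentation is blocked; test concentration not given here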
[17] = small-molecule microarray binders of probe aLefty2, primary screen, biochemical, biotinylated probe, 635/667 nm fluorescence (AID 1094); conditions: higher = more signal;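 note: score merges spot fluorescence near 667 nm with spot signal-to-noise ratio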
[18] = system: Noggin (protein binding on small-molecule microarray); experiment: Noggin binders on small-molecule microarray, primary screen, biochemical, 635/667 nm fluorescence (AID 1095); conditions: 635 nm fluorescence, higher = more signal;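 note: score merges 667 nm feature fluorescence with signal to noise over triplicate slides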
[19] = target: Neurogenic locus notch homolog protein 3 (Homo sapiens) (UniProt Q9UM47); experiment: NOTCH3 binders on small-molecule microarray, primary screen, biochemical, 635/667 nm fluorescence (AID 1096); conditions: NOTCH3 binding, 635 nm fluorescence, higher = more signal
[20] = small-molecule microarray binders of probe aEGFR, primary screen, biochemical, biotinylated probe, 635/667 nm fluorescence (AID 1097); conditions: higher = more signal;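 note: probe is a biotinylated anti-EGFR antibody binding compounds printed on slides; score combines fluorescence near 667 nm and signal to noise of each spot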

Torsin-1A-interacting protein 2 (Homo sapiens), sequence (Q8NFQ8 whole entry, looked up): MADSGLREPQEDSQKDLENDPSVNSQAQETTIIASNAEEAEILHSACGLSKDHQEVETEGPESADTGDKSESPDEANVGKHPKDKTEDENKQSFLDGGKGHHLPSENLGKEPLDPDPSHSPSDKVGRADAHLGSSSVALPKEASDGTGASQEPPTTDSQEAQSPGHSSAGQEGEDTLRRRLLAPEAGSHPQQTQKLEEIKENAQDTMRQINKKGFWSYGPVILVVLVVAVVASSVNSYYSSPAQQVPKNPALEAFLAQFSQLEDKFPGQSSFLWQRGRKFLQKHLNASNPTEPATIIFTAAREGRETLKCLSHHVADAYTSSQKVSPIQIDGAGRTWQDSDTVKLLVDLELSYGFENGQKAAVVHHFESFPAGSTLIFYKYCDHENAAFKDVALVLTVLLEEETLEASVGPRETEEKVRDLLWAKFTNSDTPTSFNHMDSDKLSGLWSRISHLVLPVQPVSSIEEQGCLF
Pro-neuregulin-1, membrane-bound isoform (Homo sapiens), sequence (Q02297 whole entry, looked up, the tested form may be a part, canonical isoform): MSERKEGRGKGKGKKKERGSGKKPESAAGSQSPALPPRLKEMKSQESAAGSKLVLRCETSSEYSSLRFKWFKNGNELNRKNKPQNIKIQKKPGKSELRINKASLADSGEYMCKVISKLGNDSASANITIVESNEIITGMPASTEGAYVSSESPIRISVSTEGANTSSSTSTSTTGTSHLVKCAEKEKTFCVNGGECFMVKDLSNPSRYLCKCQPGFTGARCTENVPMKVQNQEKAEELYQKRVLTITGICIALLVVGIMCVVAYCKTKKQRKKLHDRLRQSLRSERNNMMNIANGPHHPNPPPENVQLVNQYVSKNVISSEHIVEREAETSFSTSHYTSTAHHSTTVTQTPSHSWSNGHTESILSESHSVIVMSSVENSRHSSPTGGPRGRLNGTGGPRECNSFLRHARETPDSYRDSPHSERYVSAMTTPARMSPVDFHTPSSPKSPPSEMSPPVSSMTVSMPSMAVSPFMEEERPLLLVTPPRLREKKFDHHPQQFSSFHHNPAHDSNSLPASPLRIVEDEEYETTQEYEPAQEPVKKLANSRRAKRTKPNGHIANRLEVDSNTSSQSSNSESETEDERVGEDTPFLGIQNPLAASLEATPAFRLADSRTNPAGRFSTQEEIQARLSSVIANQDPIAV
Neurogenic locus notch homolog protein 3 (Homo sapiens), sequence (Q9UM47 whole entry, looked up): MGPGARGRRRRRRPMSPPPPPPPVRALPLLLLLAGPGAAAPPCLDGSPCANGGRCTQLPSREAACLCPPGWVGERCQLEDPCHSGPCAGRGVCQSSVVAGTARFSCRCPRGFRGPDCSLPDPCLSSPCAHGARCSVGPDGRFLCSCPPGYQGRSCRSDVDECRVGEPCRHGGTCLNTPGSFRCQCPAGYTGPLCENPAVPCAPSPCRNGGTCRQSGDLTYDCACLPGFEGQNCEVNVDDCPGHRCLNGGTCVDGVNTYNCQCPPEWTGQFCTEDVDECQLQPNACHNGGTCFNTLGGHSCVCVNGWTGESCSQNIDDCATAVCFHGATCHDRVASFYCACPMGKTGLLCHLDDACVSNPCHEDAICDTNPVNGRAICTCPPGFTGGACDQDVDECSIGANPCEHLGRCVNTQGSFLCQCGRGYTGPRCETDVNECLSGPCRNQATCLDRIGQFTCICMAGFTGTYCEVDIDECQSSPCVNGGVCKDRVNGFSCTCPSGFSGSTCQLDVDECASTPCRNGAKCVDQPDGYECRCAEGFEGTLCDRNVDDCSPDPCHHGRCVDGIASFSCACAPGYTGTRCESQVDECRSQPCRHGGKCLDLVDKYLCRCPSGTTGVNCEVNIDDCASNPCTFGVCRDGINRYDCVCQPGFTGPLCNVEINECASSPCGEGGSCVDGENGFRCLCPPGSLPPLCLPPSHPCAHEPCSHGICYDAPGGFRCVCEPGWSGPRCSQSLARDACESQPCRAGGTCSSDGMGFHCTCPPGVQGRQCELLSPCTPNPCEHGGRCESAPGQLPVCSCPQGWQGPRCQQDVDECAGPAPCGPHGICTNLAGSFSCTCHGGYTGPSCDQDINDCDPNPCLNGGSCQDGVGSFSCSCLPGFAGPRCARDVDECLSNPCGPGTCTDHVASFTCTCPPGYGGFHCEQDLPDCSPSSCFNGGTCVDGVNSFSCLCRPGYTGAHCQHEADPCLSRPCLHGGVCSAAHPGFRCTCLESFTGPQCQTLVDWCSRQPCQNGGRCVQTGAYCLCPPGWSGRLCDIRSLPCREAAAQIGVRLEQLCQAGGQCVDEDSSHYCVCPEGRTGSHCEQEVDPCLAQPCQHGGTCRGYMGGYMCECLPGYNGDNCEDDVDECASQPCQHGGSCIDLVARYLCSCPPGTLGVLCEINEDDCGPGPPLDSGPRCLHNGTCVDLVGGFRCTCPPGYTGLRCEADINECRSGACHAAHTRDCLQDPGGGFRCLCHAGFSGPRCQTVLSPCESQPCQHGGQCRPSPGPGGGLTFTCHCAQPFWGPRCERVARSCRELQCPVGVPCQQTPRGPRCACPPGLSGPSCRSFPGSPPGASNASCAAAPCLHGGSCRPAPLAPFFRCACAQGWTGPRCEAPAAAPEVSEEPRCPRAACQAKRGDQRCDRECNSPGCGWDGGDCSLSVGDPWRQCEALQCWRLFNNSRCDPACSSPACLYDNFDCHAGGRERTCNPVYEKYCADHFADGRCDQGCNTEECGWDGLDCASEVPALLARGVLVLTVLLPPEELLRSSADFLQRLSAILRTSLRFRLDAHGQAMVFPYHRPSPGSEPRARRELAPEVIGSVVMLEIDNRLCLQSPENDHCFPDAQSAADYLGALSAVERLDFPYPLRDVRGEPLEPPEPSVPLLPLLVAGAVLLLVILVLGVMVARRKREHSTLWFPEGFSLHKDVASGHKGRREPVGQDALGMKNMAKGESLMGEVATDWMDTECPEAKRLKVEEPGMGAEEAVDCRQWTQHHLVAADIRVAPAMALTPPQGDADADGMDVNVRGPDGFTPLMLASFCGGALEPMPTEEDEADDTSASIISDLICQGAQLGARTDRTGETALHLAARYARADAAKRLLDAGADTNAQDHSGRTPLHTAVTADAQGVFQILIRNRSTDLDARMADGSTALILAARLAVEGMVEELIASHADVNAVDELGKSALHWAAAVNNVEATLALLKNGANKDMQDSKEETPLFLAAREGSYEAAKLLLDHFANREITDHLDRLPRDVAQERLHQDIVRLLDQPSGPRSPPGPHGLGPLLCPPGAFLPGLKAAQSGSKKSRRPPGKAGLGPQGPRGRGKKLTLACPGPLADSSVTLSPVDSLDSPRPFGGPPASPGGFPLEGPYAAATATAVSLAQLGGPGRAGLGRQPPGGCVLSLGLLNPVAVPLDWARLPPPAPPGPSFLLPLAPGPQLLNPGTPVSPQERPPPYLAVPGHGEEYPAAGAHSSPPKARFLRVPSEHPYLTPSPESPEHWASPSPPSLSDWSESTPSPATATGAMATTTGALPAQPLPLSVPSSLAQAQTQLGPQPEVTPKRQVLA

Structure (SMILES): O=C1O[C@H](c2ccccc2)[C@H](c2ccccc2)N2[C@H]1[C@@H](C(=O)O)[C@]1(C(=O)Nc3ccc(C#CC4(O)CCCCCC4)cc31)[C@H]2c1ccc(OCCO)cc1
- composite z-score [1]: -0.133
- composite z-score [2]: -0.337
- composite z-score [3]: 0.0201
- composite z-score [4]: 0.564
- composite z-score [5]: 0.263
- composite z-score [6]: 1.85
- composite z-score [7]: 1.14
- z-score [8]: 1.11 (inactive)
- composite z-score [9]: 1.07
- composite z-score [10]: -0.0994
- composite z-score [11]: 1.37
- z-score [12]: 2.28 (inactive)
- z-score [13]: 0.219 (inactive)
- z-score [14]: 0.124 (inactive)
- composite z-score [15]: 3.58
- z-score [16]: -0.831 (inactive)
- composite z-score [17]: -0.124
- composite z-score [18]: -0.338
- composite z-score [19]: 0.528
- composite z-score [20]: -0.216

Structure (SMILES): Cc1ccc([C@H]2[C@H](C(=O)O)[C@H](Sc3ccccc3)[C@@H](C(C)C)N2S(=O)(=O)c2ccc(C)cc2)cc1
- composite z-score [1]: -0.182
- composite z-score [2]: -0.126
- composite z-score [3]: 0.167
- composite z-score [4]: 0.307
- composite z-score [5]: 1.49
- composite z-score [6]: 1.78
- composite z-score [7]: 0.945
- z-score [8]: -2.58 (inactive)
- composite z-score [9]: 1.31
- composite z-score [10]: -0.226
- composite z-score [11]: 1.03
- z-score [12]: -0.611 (inactive)
- z-score [13]: -0.0319 (inactive)
- z-score [14]: -0.993 (inactive)
- composite z-score [15]: 3.03
- z-score [16]: -1.69 (inactive)
- composite z-score [17]: 0.179
- composite z-score [18]: 0.0176
- composite z-score [19]: 1.13
- composite z-score [20]: -0.0679

Structure (SMILES): CC(C)(C)N1CC=CC23O[C@@H]4C=CCOC(=O)[C@@H]4[C@H]2C(=O)N(CCCCCO)[C@@H]3C1=O (stereo not given in full)
- composite z-score [1]: 0.469
- composite z-score [2]: -0.555
- composite z-score [3]: -0.159
- composite z-score [4]: -0.335
- composite z-score [5]: -1.38
- composite z-score [6]: 0.978
- composite z-score [7]: 1.33
- z-score [8]: 0.952 (inactive)
- composite z-score [9]: 0.411
- composite z-score [10]: -0.339
- composite z-score [11]: -0.396
- z-score [12]: -0.256 (inactive)
- z-score [13]: -0.0499 (inactive)
- z-score [14]: -0.177 (inactive)
- composite z-score [15]: 0.735
- z-score [16]: 0.385 (inactive)
- composite z-score [17]: -0.215
- composite z-score [18]: -0.617
- composite z-score [19]: -0.374
- composite z-score [20]: -0.224

Structure (SMILES): CCOC(=O)C1=CCC(c2ccc(C#N)cc2)N(S(=O)(=O)c2ccc(C)cc2)C1 (stereo not given)
- composite z-score [1]: 0.657
- composite z-score [2]: 0.359
- composite z-score [3]: 0.165
- composite z-score [4]: 0.446
- composite z-score [5]: 1.67
- composite z-score [6]: 1.32
- composite z-score [7]: 1.27
- z-score [8]: -3.85 (inactive)
- composite z-score [9]: 1.27
- composite z-score [10]: 0.11
- composite z-score [11]: 1.11
- z-score [12]: -0.0764 (inactive)
- z-score [13]: 0.0767 (inactive)
- z-score [14]: 2.91 (inactive)
- composite z-score [15]: 2.64
- z-score [16]: 0.394 (inactive)
- composite z-score [17]: 0.276
- composite z-score [18]: -0.184
- composite z-score [19]: 1.09
- composite z-score [20]: -0.0297

Structure (SMILES): COCCCNC(=O)[C@@]1(CCC(=O)OC(C)(C)C)N=C(c2ccc(OCCCO)cc2)O[C@H]1c1ccccc1CN=[N+]=[N-]
- composite z-score [1]: -0.073
- composite z-score [2]: -0.158
- composite z-score [3]: -0.0724
- composite z-score [4]: 0.527
- composite z-score [5]: 1.67
- composite z-score [6]: 1.59
- composite z-score [7]: 1.27
- z-score [8]: 2.42 (inactive)
- composite z-score [9]: 1.53
- composite z-score [10]: 0.238
- composite z-score [11]: 1.26
- z-score [12]: -0.187 (inactive)
- z-score [13]: -0.738 (inactive)
- z-score [14]: -0.363 (inactive)
- composite z-score [15]: 3.74
- z-score [16]: 0.316 (inactive)
- composite z-score [17]: 0.194
- composite z-score [18]: 0.624
- composite z-score [19]: 1.06
- composite z-score [20]: 0.305

Structure (SMILES): [N-]=[N+]=NCc1ccccc1C[C@@]1(C(=O)N2CCOCC2)N=C(c2ccc(OCCCO)cc2)O[C@@H]1c1ccccc1CN=[N+]=[N-]
- composite z-score [1]: 0.998
- composite z-score [2]: 0.232
- composite z-score [3]: 0.266
- composite z-score [4]: 1.01
- composite z-score [5]: 1.52
- composite z-score [6]: 1.91
- composite z-score [7]: 1.37
- z-score [8]: -3.63 (inactive)
- composite z-score [9]: 1.57
- composite z-score [10]: 0.156
- composite z-score [11]: 1.58
- z-score [12]: 0.466 (inactive)
- z-score [13]: -0.559 (inactive)
- z-score [14]: 28 (active)
- composite z-score [15]: 3.28
- z-score [16]: 0.291 (inactive)
- composite z-score [17]: 0.743
- composite z-score [18]: 0.631
- composite z-score [19]: 0.967
- composite z-score [20]: 0.662

Structure (SMILES): CCCNC(=O)[C@@]1(c2ccc([N+](=O)[O-])cc2)CC(=O)N(CC23CC4CC(CC(C4)C2)C3)[C@@H]1c1ccc(CO)cc1
- composite z-score [1]: -0.271
- composite z-score [2]: 0.515
- composite z-score [3]: 0.0422
- composite z-score [4]: 0.303
- composite z-score [5]: 0.143
- composite z-score [6]: 0.582
- composite z-score [7]: 0.791
- z-score [8]: -1.75 (inactive)
- composite z-score [9]: 1.13
- composite z-score [10]: 0.358
- composite z-score [11]: 0.89
- z-score [12]: -0.057 (inactive)
- z-score [13]: -0.403 (inactive)
- z-score [14]: 4.67 (inactive)
- composite z-score [15]: 0.907
- z-score [16]: 0.156 (inactive)
- composite z-score [17]: 0.164
- composite z-score [18]: 0.701
- composite z-score [19]: 0.305
- composite z-score [20]: 0.105

Structure (SMILES): COc1ccc([Si](C)(C)[C@H]2[C@H](CCn3cc(CCO)nn3)O[C@@]3(C(=O)N(Cc4ccc(N5CCOC5=O)cc4)c4ccccc43)[C@@H]2C)cc1
- composite z-score [1]: 0.102
- composite z-score [2]: 1.38
- composite z-score [3]: -0.0158
- composite z-score [4]: 0.44
- composite z-score [5]: 0.14
- composite z-score [6]: 1.51
- composite z-score [7]: 1.07
- z-score [8]: -3.54 (inactive)
- composite z-score [9]: 0.147
- composite z-score [10]: -0.236
- composite z-score [11]: 1.37
- z-score [12]: 1.02 (inactive)
- z-score [13]: 0.928 (inactive)
- z-score [14]: 4.55 (inactive)
- composite z-score [15]: 1.31
- z-score [16]: 1.01 (inactive)
- composite z-score [17]: -0.103
- composite z-score [18]: 0.42
- composite z-score [19]: 0.928
- composite z-score [20]: -0.212

Structure (SMILES): Cc1ccc(S[C@]2(C(=O)NCc3ccccc3)CC(=O)N(Cc3ccccc3)[C@@H]2c2ccc(CO)cc2)cc1
- composite z-score [1]: 0.264
- composite z-score [2]: -0.443
- composite z-score [3]: -0.0165
- composite z-score [4]: 0.793
- composite z-score [5]: -0.338
- composite z-score [6]: 1.33
- composite z-score [7]: 1.09
- z-score [8]: -2.33 (inactive)
- composite z-score [9]: -0.0886
- composite z-score [10]: -0.169
- composite z-score [11]: 1.55
- z-score [12]: -0.349 (inactive)
- z-score [13]: -0.288 (inactive)
- z-score [14]: -0.0702 (inactive)
- composite z-score [15]: 3.04
- z-score [16]: -0.927 (inactive)
- composite z-score [17]: -0.001
- composite z-score [18]: -0.9
- composite z-score [19]: -0.91
- composite z-score [20]: -0.272

Structure (SMILES): Cc1ccc(S[C@]2(C(=O)NCC(C)C)CC(=O)N(Cc3ccccc3)[C@@H]2c2ccc(CO)cc2I)cc1
- composite z-score [1]: -0.0472
- composite z-score [2]: 0.0315
- composite z-score [3]: 0.0664
- composite z-score [4]: 0.161
- composite z-score [5]: 0.533
- composite z-score [6]: 0.892
- composite z-score [7]: 1.27
- z-score [8]: -2.06 (inactive)
- composite z-score [9]: -0.325
- composite z-score [10]: -0.0427
- composite z-score [11]: 1.3
- z-score [12]: -1.29 (inactive)
- z-score [13]: -0.927 (inactive)
- z-score [14]: 1.66 (inactive)
- composite z-score [15]: 2.55
- z-score [16]: 0.0384 (inactive)
- composite z-score [17]: 0.124
- composite z-score [18]: 0.8
- composite z-score [19]: 0.905
- composite z-score [20]: 0.0537
